In the library only some 3.2% were active in any assay of this set; here they are far more common.
ClpP mod: qHTS Assay for Activators of ClpP; purified B. subtilis ClpP, FRET peptide cleavage, 20 min; Potency, µM (titrated, usually from 57.5 µM), for inactives: at the highest dose activity change, negative = active; 340,000 tested, 1.9% active; AID 651965, 2013; active means well fitted falling curve with a large enough effect; inconclusive means small, poorly fitted or top-dose-only effect; inactive means no such curve, though single readings can be large or run the other way; further: the source files actives as falling curves though it sought activators and does not explain the sign; nearly all actives have a fitted effect of over 65% in size
Target sequence (P80244 whole entry, looked up): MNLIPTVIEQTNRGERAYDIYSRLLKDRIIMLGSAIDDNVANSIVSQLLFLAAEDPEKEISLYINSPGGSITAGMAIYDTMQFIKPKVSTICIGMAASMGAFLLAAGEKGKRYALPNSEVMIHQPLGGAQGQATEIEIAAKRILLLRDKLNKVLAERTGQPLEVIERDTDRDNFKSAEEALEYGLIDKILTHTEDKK
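FRET quenching reversal measured ClpP activation: 10 microg/mL B. subtilis ClpP at pH 8 with the FRET-FV decapeptide, read at 430 nm after 320 nm excitation. The 20-min minus 0-min signal was scaled between DMSO/no-enzyme wells and ADEP (5.8 microM final).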
GLP1R inv ag: qHTS of GLP-1 Receptor Inverse Agonists (Inhibition Mode); Glucagon-like peptide 1 receptor (Homo sapiens), P43220; HEK293 GLP-1R CRE-luciferase, luminescence, 24 h; GLP-1R form is constitutively active; Potency, µM (doses to about 38.3 µM), inactives show at the top dose activity change, negative = inhibition, most hits filed as inhibitors; 410,000 tested, 1.6% active; AID 624417, 2012; further: on the % scale 0 is the no-effect control and ±100 the full control effect; nearly all actives have a fitted effect of over 55% in size
Target sequence (P43220 whole entry, looked up): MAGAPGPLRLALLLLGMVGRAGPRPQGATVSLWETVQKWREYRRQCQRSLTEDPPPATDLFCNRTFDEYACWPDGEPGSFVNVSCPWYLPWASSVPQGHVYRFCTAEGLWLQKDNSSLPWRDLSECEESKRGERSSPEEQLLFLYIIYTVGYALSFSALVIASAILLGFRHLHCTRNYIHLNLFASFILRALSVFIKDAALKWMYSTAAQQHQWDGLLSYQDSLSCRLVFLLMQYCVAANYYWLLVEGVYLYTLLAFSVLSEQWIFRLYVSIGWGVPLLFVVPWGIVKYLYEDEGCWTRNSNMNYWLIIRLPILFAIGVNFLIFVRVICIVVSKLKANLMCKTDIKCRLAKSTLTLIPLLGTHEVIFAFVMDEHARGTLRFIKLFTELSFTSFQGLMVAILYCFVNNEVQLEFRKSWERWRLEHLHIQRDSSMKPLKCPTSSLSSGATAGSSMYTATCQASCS
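qHTS in 1536-well format: reporter HEK293 cells expressing constitutive GLP-1R activity in DMEM + 10% Nu serum, 24 hr with compounds at 37 deg C, luminescence read after 12 min with detection reagent.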
GLP1R cytotox: qHTS of GLP-1 Receptor Inverse Agonists: Cytotox Screen; HEK293 cAMP-luciferase reporter cells, luminescence, 24 h; Potency, µM (highest dose often 38.3 µM), for inactives: top-dose activity change, negative = inhibition, hits mostly inhibitors; 410,000 tested, 0.13% active; AID 624418, 2012;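 further: loss of luciferase light is scored as toxicity; on the % scale 0 is the no-effect control and ±100 the full control effect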
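Quantitative HTS format, 1536 wells, 200 cells/uL seeded. Compounds: 23 nL, 24 h, 37 °C. Detection: luciferase reagent, luminescence at 12 min RT; decreased signal taken as cytotoxic.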
GLP1R ag: qHTS of GLP-1 Receptor Agonists | HEK293 GLP-1R CRE-luciferase, luminescence, 4-6 h; cells express a hypersensitive GLP-1R form | Potency, µM (doses to about 45.6 µM), inactives show at the top dose activation, most hits filed as activators | 380,000 tested, 0.007% active | AID 624172, 2012; further: % of control where 0% means no effect
* hit, by the source's call; ! = repeats disagree. Unless noted, the call rests on the fitted dose curve; in most records, active means well fitted curve in the direction sought with a large enough effect; inconclusive means small, poorly fitted or top-dose-only effect, or another doubt; inactive means no such curve, though single readings can be large; an effect the other way counts as inactive or inconclusive. Potency means the concentration at half of the fitted maximal effect.

What do the screens show for `O=C(Nc1ccc(Cl)c([N+](=O)[O-])c1)C(Sc1ccccc1)c1ccccc1` (centres undefined)?
ClpP mod: -3%; GLP1R inv ag: 8.9µM*; GLP1R cytotox: inconclusive; GLP1R ag: -1%

Results for COCCNC(=O)[C@@H]1CSC2c3ccccc3C(=O)N21 (some centres undefined) ?
ClpP mod: 32µM*; GLP1R inv ag: 18%; GLP1R cytotox: 4%; GLP1R ag: 0%

What do the screens show for `CCOC(=O)C1CCN(c2nc(C)cc(C)c2C#N)CC1`?
GLP1R inv ag: -10%; GLP1R cytotox: -1%; GLP1R ag: 19%

What do the screens show for `Clc1ccc(CSc2ncnc3c2ncn3C2CCCCO2)cc1` (centres undefined)?
GLP1R inv ag: 11µM*; GLP1R cytotox: 0%; GLP1R ag: 31%

How did CC(NC1=CC(=O)c2cccnc2C1=O)C(O)c1ccccc1 (centres undefined) do in these assays?
ClpP mod: -20%; GLP1R inv ag: inconclusive; GLP1R cytotox: 11µM*; GLP1R ag: -34%

Results for CCOc1ccc(OCC)c(NC(=O)c2ccc(-c3ccccc3)s2)c1 ?
ClpP mod: 3%; GLP1R inv ag: 15%; GLP1R cytotox: 1%

Results for COc1cccc(-c2nc(-c3ccc(-c4ccccc4)nc3OC)no2)c1 ?
ClpP mod: 25µM*; GLP1R inv ag: 13%; GLP1R cytotox: 0%

What do the screens show for `CCOC(=O)c1c(NC(=O)c2nc(SCC)ncc2Cl)sc2c1CCCC2`?
ClpP mod: 0%; GLP1R inv ag: 3%; GLP1R cytotox: -3%

What do the screens show for `COc1ccccc1C(=O)NC(C)c1ccccc1` (centres undefined)?
ClpP mod: -1%; GLP1R inv ag: -18%; GLP1R cytotox: -6%; GLP1R ag: 6%

What do the screens show for `CC(=O)N1c2ccccc2C(=O)C1N1CCN(c2cc(Cl)ccc2C)CC1` (centres undefined)?
ClpP mod: inconclusive; GLP1R inv ag: inconclusive; GLP1R cytotox: -6%

Results for COc1ccc(-c2cccc(C3CC=CC4C3C(=O)N(Cc3ccccc3)C4c3ccc(C(F)(F)F)cc3)c2)cc1 (centres undefined) ?
ClpP mod: -3%; GLP1R inv ag: inconclusive; GLP1R cytotox: 11%; GLP1R ag: -1%

How did COC(=O)Nc1ccc(=O)n(Cc2c(Cl)cccc2Cl)c1 do in these assays?
ClpP mod: 28µM*; GLP1R inv ag: 0%; GLP1R cytotox: 5%; GLP1R ag: 0%

What do the screens show for `COc1ccc(N2CCN(C(CNS(=O)(=O)c3ccc(OC)c(C)c3)c3ccco3)CC2)cc1` (centres undefined)?
ClpP mod: -9%; GLP1R inv ag: inconclusive; GLP1R cytotox: 2%

What do the screens show for `CCOC(=O)NN1C(=O)c2ccccc2NC1c1cccs1` (centres undefined)?
ClpP mod: 0%; GLP1R inv ag: 17%; GLP1R cytotox: 0%; GLP1R ag: 2%

How did CC(C)C1=CC2=CC[C@@H]3[C@](C)(CCC[C@@]3(C)C(=O)O)[C@H]2CC1 do in these assays?
GLP1R ag: -2%

What do the screens show for `CCOC(=O)CNC(=O)CSc1nc2ncc(Br)cc2[nH]1`?
ClpP mod: 16µM*; GLP1R inv ag: 3%; GLP1R cytotox: 15%; GLP1R ag: -2%

How did CCN(C(=O)c1cnc(N2CCN(c3ncccn3)CC2)c2ccccc12)c1cccc(Cl)c1 do in these assays?
ClpP mod: -4%; GLP1R inv ag: 10µM*; GLP1R cytotox: -19%; GLP1R ag: -4%

How did Cc1cccc(N=Nc2ccc(O)c3ncccc23)c1 do in these assays?
ClpP mod: -1%; GLP1R inv ag: 9%; GLP1R cytotox: -15%; GLP1R ag: -6%

Results for COc1cccc(C(=O)NCC(c2cccs2)N2CCc3ccccc32)c1 (centres undefined) ?
ClpP mod: -3%; GLP1R inv ag: inconclusive; GLP1R cytotox: 8%; GLP1R ag: 5%

How did CCOC(=O)c1c(-c2ccccc2)nc2c(C)cccn12 do in these assays?
ClpP mod: -6%; GLP1R inv ag: 13%; GLP1R cytotox: 6%; GLP1R ag: 20%

How did CCOc1ccccc1CNC(=O)CCC(=O)N1CCSc2ccccc21 do in these assays?
ClpP mod: -1%; GLP1R inv ag: inconclusive; GLP1R cytotox: -4%

What do the screens show for `Cc1nn(-c2ccccc2)c(Cl)c1C(=O)Nc1nnc(C2CCCCC2)s1`?
ClpP mod: -2%; GLP1R inv ag: 8.9µM*; GLP1R cytotox: -8%; GLP1R ag: -5%

What do the screens show for `C/C(=N\N=C1\NC(=O)C(CC(=O)Nc2ccc(C)c(Cl)c2)S1)C(C)(C)C` (centres undefined)?
GLP1R inv ag: 11µM*; GLP1R cytotox: 16%; GLP1R ag: 9%

How did O=C(C=Cc1ccccc1O)c1ccccc1O do in these assays?
GLP1R inv ag: 7.9µM*; GLP1R cytotox: -16%; GLP1R ag: 6%

How did COc1cc(-c2cc(-c3nnco3)c3ccccc3n2)cc(OC)c1OC do in these assays?
ClpP mod: 13µM*; GLP1R inv ag: 39%; GLP1R cytotox: 3%; GLP1R ag: 20%

How did COc1ccccc1CN(C)CC(=O)NC(=O)NC1CCCCC1 do in these assays?
ClpP mod: -1%; GLP1R inv ag: 4.5µM*; GLP1R cytotox: 6%; GLP1R ag: 14%

How did O=C(CSc1nc2c([nH]c3ccccc32)c(=O)n1-c1ccccc1)Nc1ccc2c(c1)OCO2 do in these assays?
ClpP mod: 4%; GLP1R inv ag: -6%; GLP1R cytotox: -3%

How did Cc1ccc(N2C(=O)N(CC(=O)Nc3c(C)cc(C)cc3Cl)C(=O)C2C)cc1 (centres undefined) do in these assays?
GLP1R inv ag: 10µM*; GLP1R cytotox: -7%; GLP1R ag: 16%

How did O=C(C1=NN(c2ccccc2)C2C(=O)N(c3cccc(Cl)c3)C(=O)C12)c1ccccc1 (centres undefined) do in these assays?
ClpP mod: 18µM*; GLP1R inv ag: -11%; GLP1R cytotox: 115%; GLP1R ag: 1%

Results for CC(C)(C)c1cc(C(=O)NNc2cccc(Cl)c2)n(Cc2ccccc2)n1 ?
ClpP mod: 0%; GLP1R inv ag: 1.3µM*; GLP1R cytotox: 6%; GLP1R ag: -1%

Results for Cc1cccc(NC(=O)Cn2c(=O)nc(-c3ccccc3)c3ccccc32)c1C ?
ClpP mod: -28%; GLP1R inv ag: 12%; GLP1R cytotox: 1%

How did Cc1ccc(C)c(OCCC(=O)Nc2cccc(S(=O)(=O)NC3=NCCCCC3)c2)c1 do in these assays?
ClpP mod: -3%; GLP1R inv ag: inconclusive; GLP1R cytotox: -8%; GLP1R ag: -3%

Compound activity: PubChem BioAssay, National Center for Advancing Translational Sciences (NCATS)
